Eight compounds from PubChem BioAssay (Tox21) can be followed below.

Inconclusive results are not listed. Active and inactive are the calls of the source. Unless noted, calls come from the whole dose curve; as a rule, active = well fitted curve in the direction sought with a large enough effect in the repeat runs; inconclusive = weak or mixed curves; inactive = no such curve, though single readings can be large; an effect the other way counts as inactive or inconclusive.

Test [1] can be described thus: qHTS RealTime-Glo MT Cell Viability Assay in HEK293 cells - 0 hour (AID 1224880). Note: nearly all actives have a fitted effect of over 45% in size. Note: potency is the fitted concentration of half-maximal effect. Summed up:
(§1)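 Luminescence readout at each listed time point; HEK293, 600 cells/well, RealTime-Glo MT reagent added with cells; compounds pinned (23 nL in DMSO) after 5 h at 37 C; continuous culture at 37 C.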

Test [2] is described as follows: A CellTox Green Cytotoxicity Assay to monitor cytotoxicity in HEK293 cells - 32 hour (AID 1224881). Note: nearly all actives have a fitted effect of over 40% in size. Summed up:
(§2)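 Read-out: fluorescence of a cell-impermeant cyanine dye staining DNA of dead cells, proportional to cytotoxicity. HEK293, 600 cells/well with reagent, compound (23 nL DMSO) added after 5 h; reads at 0, 8, 16, 24, 32, 40 h.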

Test [3] is described as follows: A CellTox Green Cytotoxicity Assay to monitor cytotoxicity in HepG2 cells - 0 hour (AID 1224882). Note: nearly all actives have a fitted effect of over 35% in size. A digest of the protocol: (§3)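 HepG2, 600 cells/well premixed w/ CellTox Green; 5 h settle, 37 C/5% CO2; pintool cpd add (DMSO); 37 C, 40 h; fluorescence read at 0, 8, 16, 24, 32, 40 h.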
The nature of test [4]: A CellTox Green Cytotoxicity Assay to monitor cytotoxicity in HepG2 cells - 32 hour (AID 1224883). Note: nearly all actives have a fitted effect of over 50% in size. Note: potency is the fitted concentration of half-maximal effect. A digest of the protocol: as §3
Test [5] is described as follows: A CellTox Green Cytotoxicity Assay to monitor cytotoxicity in HEK293 cells - 8 hour (AID 1224884). Note: nearly all actives have a fitted effect of over 35% in size. Summed up:
as §2

Test [6] in a line: qHTS RealTime-Glo MT Cell Viability Assay in HepG2 cells - 16 hour (AID 1224885). Note: nearly all actives have a fitted effect of over 50% in size. A digest of the protocol: (§4)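 Tox21 10K library screened in qHTS format on HepG2 cells carrying RealTime-Glo reagents. Compounds were added after a 5 h preincubation, and the luminescent signal from continuous culture was measured repeatedly during 40 h treatment.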
A general note: Quantitative high-throughput screening tests each substance at several concentrations.

A short description of test [7]: qHTS RealTime-Glo MT Cell Viability Assay in HEK293 cells - 24 hour (AID 1224886). Note: top concentration of the series differs between compounds; nearly all actives have a fitted effect of over 50% in size. Summed up: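 Luminescence generated by NanoLuc from substrate produced by living HEK293 cells served as the viability signal. Each value reflects the reading at its stated time point during continuous 40 h compound exposure at 37 C.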
The nature of test [8]: qHTS RealTime-Glo MT Cell Viability Assay in HEK293 cells - 8 hour (AID 1224887). Note: top concentration of the series differs between compounds; nearly all actives have a fitted effect of over 50% in size. A digest of the protocol:
as §1

Test [9] is described as follows: A CellTox Green Cytotoxicity Assay to monitor cytotoxicity in HEK293 cells - 16 hour (AID 1224888). Note: nearly all actives have a fitted effect of over 35% in size. A digest of the protocol:
as §2

A short description of test [10]: qHTS RealTime-Glo MT Cell Viability Assay in HepG2 cells - 0 hour (AID 1224889). Note: nearly all actives have a fitted effect of over 50% in size. Note: potency is the fitted concentration of half-maximal effect. Summed up:
as §4

Test [11] can be described thus: A CellTox Green Cytotoxicity Assay to monitor cytotoxicity in HepG2 cells - 8 hour (AID 1224890). Note: nearly all actives have a fitted effect of over 45% in size. Summed up: as §3
Test [12] in a line: qHTS assay to identify small molecule antagonists of the estrogen receptor alpha (ER-alpha) signaling pathway using the BG1 cell line in the presence of 0.1 nM 17-beta-estradiol - cell viability counter screen (AID 1259241). Note: nearly all actives have a fitted effect of over 40% in size. A digest of the protocol: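 Cytotoxicity counter-screen: live-cell protease activity measured by fluorescence (30 min reagent step) in the same wells. Cells were VM7Luc4E2 with endogenous ER-alpha and ERE-driven luciferase, treated 22 hr at 37C alongside 0.1 nM 17beta-estradiol final.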

The nature of test [13]: qHTS assay to identify small molecule antagonists of the androgen receptor (AR) signaling pathway using the MDA cell line in the presence of 0.5 nM R1881 - cell viability counter screen (AID 1259242). Note: nearly all actives have a fitted effect of over 45% in size. Summed up:
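Live-cell protease fluorescence, CellTiter-Fluor, 30 min at 37C. Cells: MDA-kb2, 3,000/well, preincubated 5 hr. Compounds plus 0.5 nM R1881 final, 16 hr, 37C, 0% CO2.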

Test [14] can be described thus: qHTS assay to identify small molecule agonists of the sonic hedgehog signaling (Shh) pathway - cell viability counter screen (AID 1259366). Note: nearly all actives have a fitted effect of over 50% in size. Note: potency is the fitted concentration of half-maximal effect. Summed up: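 Cytotoxicity counter screen: CellTiter-Fluor reagent added after 23 h compound exposure, then 1 h at 37C and fluorescence read. Cells were 3T3 Gli1-Luc, seeded 2,000 per well and dosed 4 h post-plating.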
A short description of test [15]: qHTS assay to identify small molecule antagonists of the sonic hedgehog signaling (Shh) pathway - cell viability counter screen (AID 1259367). Note: nearly all actives have a fitted effect of over 55% in size. Note: potency is the fitted concentration of half-maximal effect. A digest of the protocol: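 CellTiter-Fluor signal in conditioned medium-stimulated 3T3 Gli1-Luc cells, 23 hr compound exposure, 37C.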
In test [16] the target is Estrogen receptor (Homo sapiens) (UniProt P03372). As to the kind of experiment: qHTS assay to identify small molecule antagonists of the estrogen receptor alpha (ER-alpha) signaling pathway using the BG1 cell line in the presence of 0.1 nM 17-beta-estradiol (AID 1259244). Note: nearly all actives have a fitted effect of over 50% in size. Summed up: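 Luminescence after ONE-Glo (30 min, room temperature) measured ERE-luciferase activity in VM7Luc4E2 cells treated 22 h with compound and 0.1 nM final 17beta-estradiol as stimulator.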

Test [17] can be described thus: qHTS assay to identify small molecule phospholipidosis (PLD) inducers (AID 1259344; active = well fitted curve in the direction sought with a large enough effect; an effect the other way counts as inactive or inconclusive). A digest of the protocol:
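Accumulated phospholipid, stained red by LipidTOX during 24 h compound treatment of HepG2 cells at 37 C, is quantified from images as pit number and intensity, normalised per cell using Hoechst-stained nuclei.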

A short description of test [18]: qHTS assay to identify small molecule HDAC inhibitors (AID 1259364).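 Note: wild-type HCT-116 cells with endogenous class I/II HDAC activity; top concentration of the series differs between compounds; nearly all actives have a fitted effect of over 45% in size.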 Summed up:
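HCT-116 (wild type), 1,500 cells/well, overnight; compound 2 hr 37C 5% CO2; HDAC-Glo I/II reagent 30 min RT; luminescence readout.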

Test [19] can be described thus: qHTS assay to identify small molecule HDAC inhibitors - cell viability counter screen (AID 1259365). Summed up:
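CellTiter-Glo luminescence (30 min, room temperature) reported viability after a 2 h compound exposure at 37 C. Cells: wild-type HCT-116, 1,500 per well, seeded the night before.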

Chain of Estrogen receptor (Homo sapiens) (P03372 whole entry, looked up): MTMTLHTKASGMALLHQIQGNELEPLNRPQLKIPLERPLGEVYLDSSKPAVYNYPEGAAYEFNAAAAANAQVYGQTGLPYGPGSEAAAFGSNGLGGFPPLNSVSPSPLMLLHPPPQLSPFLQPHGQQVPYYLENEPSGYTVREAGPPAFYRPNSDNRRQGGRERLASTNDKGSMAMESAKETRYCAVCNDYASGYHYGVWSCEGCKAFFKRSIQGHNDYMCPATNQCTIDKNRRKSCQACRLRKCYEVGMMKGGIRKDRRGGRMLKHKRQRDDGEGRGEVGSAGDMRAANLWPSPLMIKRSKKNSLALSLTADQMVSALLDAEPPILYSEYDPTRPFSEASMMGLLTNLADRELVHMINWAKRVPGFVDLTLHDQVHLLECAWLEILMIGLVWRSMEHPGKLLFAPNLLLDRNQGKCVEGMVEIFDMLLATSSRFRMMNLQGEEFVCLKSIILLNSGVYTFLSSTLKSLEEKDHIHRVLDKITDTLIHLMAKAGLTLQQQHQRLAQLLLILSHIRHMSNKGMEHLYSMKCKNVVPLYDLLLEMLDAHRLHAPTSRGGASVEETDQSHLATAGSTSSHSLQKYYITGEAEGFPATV

`CCCCCCOC(=O)CCCCC`: the Potency entry in [1], in test [2], in [3], in test [4], in test [5] and in [6] was “inactive” in each case. Moreover, the Potency entry in test [7], in test [8], in test [9], in test [10], in [11] and in [12] was “inactive” each time. Besides, the Potency entry in test [13], in test [14] and in test [15] was “inactive” throughout.
Consider `COc1ccc(-c2cc(C(F)F)nn2-c2ccc(S(N)(=O)=O)cc2)cc1F`, for which the Potency result in test [1], in test [2], in [3], in test [4], in [5] and in [6] was “inactive” throughout. For the same compound, the Potency result in test [8], in test [9], in test [10], in test [11], in [12] and in test [13] was “inactive” in each case. The Potency result in test [16], in test [17], in test [18], in test [19], in [14] and in test [15] was “inactive” each time.
As to `O=C(NS(=O)(=O)/C=C/c1ccccc1)c1ccc(F)cc1Cl`, the figures for the Potency in test [1], in test [4] and in [10] were 12.3 µM (active), 54.9 µM (active) and 19.5 µM (active), respectively. Moreover, the Potency entry in test [2], in test [3], in test [5], in test [7], in test [8] and in [9] was “inactive” each time. Also, the Potency result in test [11], in [12], in test [13], in test [16], in test [18] and in [19] was “inactive” each time. Further, the Potency entry in test [14] and in test [15] was “inactive” throughout.
`CCCc1nc2c(C)cc(-c3nc4ccccc4n3C)cc2n1Cc1ccc(-c2ccccc2C(=O)O)cc1`: the Potency result in test [1], in [2], in test [3], in [4], in [5] and in test [6] was “inactive” each time. Besides, the Potency result in test [9], in test [11], in test [12], in test [13], in test [16] and in test [17] was “inactive” throughout. Further, the Potency result in test [18] and in [19] was “inactive” throughout.
On to `COc1cc(NCc2ccc3nc(N)nc(N)c3c2C)cc(OC)c1OC`, for which the Potency entry in test [1], in [2], in [3], in [4], in test [5] and in test [6] was “inactive” in each case. Moreover, the Potency entry in test [9], in [10], in test [11], in test [13], in [17] and in test [18] was “inactive” in each case. For the same compound, in test [19], the Potency entry is “inactive”. The Potency in test [14] and in test [15] was 15 µM (active) each time.
Consider `CC[C@H]1OC(=O)[C@H](C)[C@@H](O[C@H]2C[C@@](C)(OC)[C@@H](O)[C@H](C)O2)[C@H](C)[C@@H](O[C@@H]2O[C@H](C)C[C@H](N(C)C)[C@H]2O)[C@](C)(O)C[C@@H](C)C(=O)[C@H](C)[C@@H](O)[C@]1(C)O`, for which the Potency entry in test [1], in test [2], in test [3], in test [4], in test [5] and in test [6] was “inactive” each time. Also, the Potency result in test [7], in test [8], in test [9], in [10], in [11] and in [13] was “inactive” throughout. Further, the Potency entry in test [18], in [19] and in test [15] was “inactive” in each case.
Consider `Cc1cccc(C)c1NC(=O)c1cc(S(N)(=O)=O)c(Cl)cc1O`, for which the Potency result in [1], in test [2], in test [3], in test [4], in test [5] and in [7] was “inactive” in each case. Further, the Potency result in [8], in test [9], in test [10], in [11], in test [12] and in test [13] was “inactive” each time. In addition, the Potency result in test [18], in test [19], in test [14] and in test [15] was “inactive” in each case.
On to `CC1CCc2nccnc21` (centres undefined), for which the Potency entry in [1], in [2], in test [3], in test [4], in [5] and in test [6] was “inactive” each time. For the same compound, the Potency result in test [7], in [8], in test [9], in test [11], in [12] and in [13] was “inactive” throughout. Besides, the Potency entry in test [16] and in test [14] was “inactive” in each case.
